From PubChem BioAssay
Active and inactive are the calls of the source.

Assays:
[1] = optical density shifts of acrAB sulA E. coli – strain DRC41, OD650, 48 h, E. coli filamentation inducer project, primary screen (AID 1152); settings: higher = more signal, called active from +8 up or from −8 down;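 note: E. coli MC1000 strain DRC41 lacking acrAB efflux pump and sulA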
[2] = probe aLefty1 binding on compound microarray – biochemical, small-molecule microarray, 635/667 nm fluorescence, primary screen (AID 1153); settings: higher = more signal;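 note: score merges spot fluorescence with signal-to-noise ratio from the scanned slide images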
[3] = plasmodial surface anion channel blockers, osmotic lysis – cell-based, P. falciparum Indochina, OD700, 1 h, primary screen (AID 1154); settings: P. falciparum Indochina infected RBC osmotic lysis, higher = more signal, called active from +8 up or from −8 down
[4] = plasmodial surface anion channel blockers, osmotic lysis – cell-based, P. falciparum Indochina, OD700, 2 h, primary screen (AID 1155);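 note: lysis reports solute entry through the parasite surface anion channel PSAC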; settings: P. falciparum Indochina infected erythrocytes, higher = more signal, called active from +8 up or from −8 down
[5] = changes in parasitized red cell lysis, either direction – P. falciparum Indochina, OD700, 3 h, PSAC antagonist project, primary screen (AID 1156); settings: P. falciparum-infected erythrocytes, osmotic lysis, higher = more signal, called active from +8 up or from −8 down
[6] = plasmodial surface anion channel blockers, osmotic lysis – cell-based, P. falciparum Indochina, OD700, 18 h, primary screen (AID 1157); settings: P. falciparum Indochina infected erythrocytes, osmotic lysis OD700, 18 h; higher = more signal, called active from +8 up or from −8 down
[7] = S6 kinase pathway phospho-S6 level changes – cell-based, A549, cytoblot, luminescence, serum-stimulated, primary screen (AID 1158); settings: 5 h, higher = more signal;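 note: serum-stimulated A549 lung adenocarcinoma cells; signal is phosphorylated S6 detected by cytoblot immunostaining with HRP secondary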
[8] = molecular target: NADPH oxidase 2 (Homo sapiens) (UniProt P04839); assay: compounds shifting NOX2 Amplex Red fluorescence – cell-based, HEK293-NOX2, PMA-stimulated, NOX inhibitor project, primary screen (AID 1159); settings: 45 min, higher = more signal, called active from +8 up or from −8 down; note: test concentration not given here
Sequence of NADPH oxidase 2 (Homo sapiens) (P04839 whole entry, looked up): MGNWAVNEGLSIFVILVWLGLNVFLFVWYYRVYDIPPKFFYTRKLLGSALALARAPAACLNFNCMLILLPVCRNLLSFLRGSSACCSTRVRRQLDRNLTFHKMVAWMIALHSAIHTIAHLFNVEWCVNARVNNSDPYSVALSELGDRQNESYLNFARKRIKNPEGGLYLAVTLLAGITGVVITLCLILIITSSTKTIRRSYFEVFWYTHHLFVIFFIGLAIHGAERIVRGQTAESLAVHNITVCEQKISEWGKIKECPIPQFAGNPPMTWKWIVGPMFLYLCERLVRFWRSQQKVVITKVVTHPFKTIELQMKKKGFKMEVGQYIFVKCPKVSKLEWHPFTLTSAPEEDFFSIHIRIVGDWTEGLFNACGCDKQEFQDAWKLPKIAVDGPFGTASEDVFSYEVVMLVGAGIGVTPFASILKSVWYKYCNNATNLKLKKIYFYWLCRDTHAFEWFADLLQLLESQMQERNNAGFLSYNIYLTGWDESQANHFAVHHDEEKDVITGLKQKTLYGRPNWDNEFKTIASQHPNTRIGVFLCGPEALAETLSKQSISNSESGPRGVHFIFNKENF

[9] = molecular target: NADPH oxidase 4 (Homo sapiens) (UniProt Q9NPH5); assay: compounds shifting NOX4 Amplex Red fluorescence – cell-based, HEK293-NOX4, tetracycline-induced, NOX inhibitor project, primary screen (AID 1160); settings: HEK293-NOX4, Amplex Red H2O2 fluorescence, 45 min; higher = more signal, called active from +8 up or from −8 down
Sequence of NADPH oxidase 4 (Homo sapiens) (Q9NPH5 whole entry, looked up): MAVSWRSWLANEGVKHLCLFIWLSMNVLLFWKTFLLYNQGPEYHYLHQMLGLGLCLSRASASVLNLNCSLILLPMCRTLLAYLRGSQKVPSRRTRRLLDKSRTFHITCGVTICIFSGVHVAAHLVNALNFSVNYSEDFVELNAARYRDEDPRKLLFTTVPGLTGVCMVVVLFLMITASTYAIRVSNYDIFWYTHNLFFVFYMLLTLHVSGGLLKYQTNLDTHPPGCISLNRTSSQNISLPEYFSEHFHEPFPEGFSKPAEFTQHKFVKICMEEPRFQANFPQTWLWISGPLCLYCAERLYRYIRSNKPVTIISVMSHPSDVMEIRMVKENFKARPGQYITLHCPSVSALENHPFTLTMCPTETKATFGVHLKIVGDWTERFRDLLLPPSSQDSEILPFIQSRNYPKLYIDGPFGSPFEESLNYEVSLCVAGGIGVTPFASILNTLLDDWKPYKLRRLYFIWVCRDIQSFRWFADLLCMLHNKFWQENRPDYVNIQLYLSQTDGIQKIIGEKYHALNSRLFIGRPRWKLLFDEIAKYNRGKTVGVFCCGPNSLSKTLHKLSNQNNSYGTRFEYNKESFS

[10] = molecular target: NADPH oxidase 5 (Homo sapiens) (UniProt Q96PH1); assay: compounds shifting NOX5 Amplex Red fluorescence – cell-based, HEK293-NOX5, NOX inhibitor project, primary screen (AID 1161); settings: HEK293-NOX5, ionomycin, 45 min, higher = more signal
Sequence of NADPH oxidase 5 (Homo sapiens) (Q96PH1 whole entry, looked up): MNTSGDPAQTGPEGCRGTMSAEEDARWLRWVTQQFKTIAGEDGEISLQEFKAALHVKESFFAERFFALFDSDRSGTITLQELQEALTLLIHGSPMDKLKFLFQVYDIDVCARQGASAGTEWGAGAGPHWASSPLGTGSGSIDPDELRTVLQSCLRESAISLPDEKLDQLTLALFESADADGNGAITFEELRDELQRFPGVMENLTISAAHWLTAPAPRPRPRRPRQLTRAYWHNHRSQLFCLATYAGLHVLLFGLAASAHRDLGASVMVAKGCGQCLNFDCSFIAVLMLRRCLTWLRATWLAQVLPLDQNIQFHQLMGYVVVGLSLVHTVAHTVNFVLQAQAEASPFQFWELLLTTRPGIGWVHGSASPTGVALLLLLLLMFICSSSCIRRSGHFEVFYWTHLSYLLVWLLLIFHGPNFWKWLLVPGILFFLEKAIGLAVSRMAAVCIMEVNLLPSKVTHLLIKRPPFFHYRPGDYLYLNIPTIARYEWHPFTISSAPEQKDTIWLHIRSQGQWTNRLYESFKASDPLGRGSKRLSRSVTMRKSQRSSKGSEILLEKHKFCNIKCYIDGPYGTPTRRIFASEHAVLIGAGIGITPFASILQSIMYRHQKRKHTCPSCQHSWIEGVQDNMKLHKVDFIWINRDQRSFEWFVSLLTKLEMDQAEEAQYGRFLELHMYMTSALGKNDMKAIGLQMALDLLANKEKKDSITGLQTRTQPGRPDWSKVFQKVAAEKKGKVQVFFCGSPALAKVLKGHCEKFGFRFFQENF

[11] = compound effects on lung adenocarcinoma cell viability – A549, calcein-AM fluorescence, 48 h, basal, profiling panel (AID 1162); settings: higher = more signal; note: test concentration not given here
[12] = compound effects on differentiated 3T3-L1 adipocyte viability – cell-based, 3T3-L1 adipocytes, calcein-AM fluorescence, 48 h, basal, profiling panel (AID 1163); settings: 3T3-L1 adipocytes viability, higher = more signal; note: test concentration not given here
[13] = compound effects on hepatocellular carcinoma cell viability – HepG2, calcein-AM fluorescence, 48 h, basal, profiling panel (AID 1164); settings: higher = more signal; note: test concentration not given here
[14] = compound effects on multiple myeloma cell viability – MM1S, calcein-AM fluorescence, 48 h, basal, profiling panel (AID 1165); settings: higher = more signal;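 note: viability of MM1S multiple myeloma cells under basal unstimulated conditions; test concentration not given here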
[15] = calcein-AM signal in unstimulated myeloma cells – cell-based, calcein-AM fluorescence, 48 h, PK04 Diversity Set, profiling panel (AID 1166); settings: RPMI8226 myeloma viability, higher = more signal;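 note: cells grown under basal conditions without added stimulus; test concentration not given here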
[16] = JC-1 mitochondrial signal, unstimulated HepG2 cells – cell-based, JC-1 fluorescence, 24 h, 100 nL compound, profiling panel (AID 1167); settings: HepG2 mitochondrial potential, higher = more signal; note: test concentration not given here
[17] = JC-1 mitochondrial signal, unstimulated adipocytes – cell-based, JC-1 fluorescence, 3T3-L1 adipocytes, 24 h, 100 nL compound, profiling panel (AID 1168); settings: JC-1 mitochondrial fluorescence, higher = more signal, called active from +8 up or from −8 down; note: test concentration not given here
[18] = JC-1 mitochondrial signal, unstimulated myeloma cells – cell-based, JC-1 fluorescence, RPMI8226, 24 h, 100 nL compound, profiling panel (AID 1169); settings: JC-1 mitochondrial potential fluorescence, higher = more signal; note: test concentration not given here
[19] = JC-1 mitochondrial signal, unstimulated MM1S myeloma – cell-based, JC-1 fluorescence, 24 h, 100 nL compound, profiling panel (AID 1170); settings: MM1S mitochondrial potential, higher = more signal; note: test concentration not given here
[20] = resazurin metabolic signal in A549 cells – cell-based, resazurin fluorescence, 24 h, PK04 Diversity Set, profiling panel (AID 1171); settings: A549 viability, higher = more signal, called active from +8 up or from −8 down; note: test concentration not given here

SMILES	z-score [1]	composite z-score [2]	z-score [3]	z-score [4]	z-score [5]	z-score [6]	z-score [7]	z-score [8]	z-score [9]	z-score [10]	z-score [11]	z-score [12]	z-score [13]	z-score [14]	z-score [15]	z-score [16]	z-score [17]	z-score [18]	z-score [19]	z-score [20]
[N-]=[N+]=NCc1ccccc1C[C@@]1(C(=O)N2CCCCC2)N=C(c2ccc(OCCCO)cc2)O[C@@H]1c1ccccc1CN=[N+]=[N-]	0.464 (inactive)	0.254	27.5 (active)	19.6 (active)	3.4 (inactive)	2.31 (inactive)	-0.276	-1.29 (inactive)	-0.467 (inactive)	-0.859	-0.683	-0.819	0.036	-1.39	-3.57	-0.357	-0.639 (inactive)	-1.17	-1.64	0.742 (inactive)
CCCC=C(CCC)[C@@H](NS(=O)(=O)c1cccc2cccnc12)c1ccc(-c2ccccc2)cc1	-1.37 (inactive)	0.396	0.012 (inactive)	0.451 (inactive)	1.24 (inactive)	0.913 (inactive)	0.389	-0.876 (inactive)	1.59 (inactive)	2.39	-0.97	-0.411	-0.615	-1.95	-4.54	-3.54	-0.0229 (inactive)	-0.361	-0.844	0.864 (inactive)
CC(C)C[C@@H]1NC(=O)CNC(=O)[C@@]23C(=O)N[C@@H](Cc4ccccc4)C2[C@H](C)[C@@]2(C)O[C@H]2C3/C=C/C/C=C\CNC1=O (stereo not given in full)	-0.455 (inactive)	-0.0265	0.349 (inactive)	-0.262 (inactive)	0.183 (inactive)	-0.16 (inactive)	-0.0425	0.217 (inactive)	1.1 (inactive)	0.149	-0.692	0.404	-0.262	0.0565	-0.939	-0.513	0.00154 (inactive)	-0.385	-0.181	0.547 (inactive)
COC(=O)C(CC#Cc1ccc2c(c1)[C@]1(C(=O)N2)[C@H](C(=O)Nc2nc3ccccc3s2)[C@H]2C(=O)O[C@H](c3ccccc3)[C@H](c3ccccc3)N2[C@@H]1c1ccc(OCCO)cc1)C(=O)OC	2.65 (inactive)	0.5	5.91 (inactive)	0.782 (inactive)	0.299 (inactive)	-1.27 (inactive)	1.76	1.1 (inactive)	0.326 (inactive)	0.613	0.686	1.18	1.64	-0.82	-1.97	-3.2	1.59 (inactive)	-1	-0.693	0.0002 (inactive)
CCN(CC)c1ccc(N2CC=CC34O[C@@H]5/C=C\CCC(C)OC(=O)C5[C@H]3C(=O)N(C(C)CO)[C@@H]4C2=O)cc1 (stereo not given in full)	1.23 (inactive)	-0.196	0.946 (inactive)	-0.227 (inactive)	0.987 (inactive)	0.304 (inactive)	-0.276	0.33 (inactive)	-0.619 (inactive)	1.69	-0.0588	-1.03	1.48	0.86	0.388	1.16	0.0645 (inactive)	-0.616	-0.585	-0.0052 (inactive)
CC(C)CNC(=O)[C@@]1(C)c2ccccc2C(=O)N(Cc2cc(C(F)(F)F)cc(C(F)(F)F)c2)[C@H]1c1ccc(CO)cc1	0.516 (inactive)	-0.101	7.12 (inactive)	1.13 (inactive)	2.06 (inactive)	0.428 (inactive)	-0.404	-0.766 (inactive)	0.596 (inactive)	0.821	0.18	-0.698	1.2	-0.236	0.208	2.16	0.103 (inactive)	0.465	-0.939	-0.428 (inactive)
C=CCNC(=O)[C@H]1[C@@H]2C(=O)O[C@@H](c3ccccc3)[C@@H](c3ccccc3)N2[C@@H](c2ccc(OCCO)cc2)[C@]12C(=O)N(C(=O)OCCOC)c1ccc(C#Cc3ccc(OC)cc3)cc12	2.2 (inactive)	0.323	3.4 (inactive)	1.31 (inactive)	-0.0152 (inactive)	0.121 (inactive)	2.44	1.19 (inactive)	0.615 (inactive)	-0.0482	-0.394	1.44	-0.652	-0.303	-1.2	-1.22	3.09 (inactive)	-0.904	-0.529	0.0724 (inactive)
CC(C)CCC[C@@H](C)[C@H]1CC[C@@]2(C)C3=C(CC[C@]12C)[C@@]1(C)CC[C@H](OC(=O)c2ccccc2)C(C)(C)C1CC3 (stereo not given in full)	2.94 (inactive)	0.0939	-0.44 (inactive)	-0.47 (inactive)	-0.414 (inactive)	-1.26 (inactive)	1.64	-0.898 (inactive)	0.288 (inactive)	0.465	0.667	0.635	0.771	0.34	0.201	1.73	1.1 (inactive)	-0.671	-2.12	0.774 (inactive)
O=C(O)[C@@H]1C[C@@H]2C(=O)N3CCC[C@H]3C(=O)N2[C@@H]1c1cccc(OCCO)c1	0.807 (inactive)	2.57	2.94 (inactive)	0.591 (inactive)	-1.77 (inactive)	0.35 (inactive)	0.132	1.29 (inactive)	0.355 (inactive)	1.59	0.0951	0.717	-0.439	-0.456	-0.159	0.591	0.283 (inactive)	0.817	0.718	-0.0326 (inactive)
